Laboratory results reported in PubChem BioAssay (EPA / NIEHS).
Calls of active or inactive are those of the source. The calls were made as follows: active = hit-call score of the fitted dose curve at least 0.9, where 1 is the maximum; inactive = score below 0.9.

Experiments:
Conditions in all cases: mRNA level, 48 h; actives raise or lower the signal
[1] = read-out: Nuclear factor NF-kappa-B p105 subunit (Homo sapiens) (UniProt P19838); experiment: LTEA_HepaRG_NFKB1: Life Technologies and Expression Analysis (LTEA) Assay for Nuclear Factor Kappa B Subunit 1 (NFKB1) using HepaRG (AID 2283521)
Method in brief: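 Human HepaRG cells receive eight half-log concentrations, highest 100 uM, for 48 h. NFKB1 expression is then quantified by qRT-PCR and analysed for up- or down-regulation relative to 0.5% DMSO vehicle.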

[2] = read-out: Protein phosphatase 2A (PPP2R4), PTPA (gene 5524); experiment: LTEA_HepaRG_PPP2R4: Life Technologies and Expression Analysis (LTEA) Assay for Protein phosphatase 2A (PPP2R4) using HepaRG (AID 2283522)
Method in brief: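 HepaRG, 48 h exposure, 8-pt half-log series from 100 uM, 0.5% DMSO vehicle, duplicates. Readout: PPP2R4 mRNA, Fluidigm qRT-PCR, housekeeping-normalized. Bidirectional curve fit vs DMSO baseline.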

[3] = read-out: Phosphatase and tensin (PTEN), PTEN (gene 5728); experiment: LTEA_HepaRG_PTEN: Life Technologies and Expression Analysis (LTEA) Assay for Phosphatase and tensin (PTEN) using HepaRG (AID 2283523)
Method in brief: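 Expression of PTEN is quantified in the human liver line HepaRG following two days of dosing (top concentration 100 uM, half-log dilutions, 0.5% DMSO). Values derive from bidirectional curve fitting relative to DMSO controls.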

[4] = read-out: solute carrier (SLC22A1), SLC22A1 (gene 6580); experiment: LTEA_HepaRG_SLC22A1: Life Technologies and Expression Analysis (LTEA) Assay for solute carrier (SLC22A1) using HepaRG (AID 2283524);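 as to AC50: differentiated human HepaRG liver cells in serum-free induction medium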
Method in brief: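 Transcript induction or suppression of SLC22A1 in human HepaRG cultures is scored after 48 h chemical treatment, with DMSO (0.5%) as baseline for bidirectional fitting. Concentrations span eight half-log points topping at 100 uM.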

[5] = read-out: Pyruvate Dehydrogenase Kinase 4 (PDK4), PDK4 (gene 5166); experiment: LTEA_HepaRG_PDK4: Life Technologies and Expression Analysis (LTEA) Assay for Pyruvate Dehydrogenase Kinase 4 (PDK4) using HepaRG (AID 2283525)
Method in brief: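 Eight-point, half-log concentration series (max 100 uM, 0.5% DMSO) applied to differentiated HepaRG cells for 48 h in duplicate. Endpoint: PDK4 mRNA induction or repression by qRT-PCR against DMSO baseline.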

[6] = read-out: NAD(P)H dehydrogenase [quinone] 1 (NQO1), NQO1 (gene 1728); experiment: LTEA_HepaRG_NQO1: Life Technologies and Expression Analysis (LTEA) Assay for NAD(P)H dehydrogenase [quinone] 1 (NQO1) using HepaRG (AID 2283526)
Method in brief: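 qRT-PCR read-out (Fluidigm TaqMan), normalized to three housekeeping genes, after 48 h chemical exposure of HepaRG cells. Concentrations: eight points, top 100 uM, half-log steps, 0.5% DMSO vehicle. Gain or loss of signal fitted relative to DMSO.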

[7] = read-out: Nuclear factor erythroid 2-related factor 2 (Homo sapiens) (UniProt Q16236); experiment: LTEA_HepaRG_NFE2L2: Life Technologies and Expression Analysis (LTEA) Assay for Nuclear factor erythroid 2-related factor 2 (NFE2L2) Transcription Factor using HepaRG (AID 2283527);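 also: TaqMan qRT-PCR transcript level normalised to ACTB GAPDH and POLR2A housekeeping genes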
Method in brief: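 Human liver HepaRG line treated in duplicate for 48 h with an eight-point series topping at 100 uM. Gene expression of NFE2L2 by qRT-PCR, bidirectionally fitted against the vehicle control.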

[8] = read-out: succinate dehydrogenase complex iron sulfur subunit B (SDHB), SDHB (gene 6390); experiment: LTEA_HepaRG_SDHB: Life Technologies and Expression Analysis (LTEA) Assay for succinate dehydrogenase complex iron sulfur subunit B (SDHB) using HepaRG (AID 2283528)
Method in brief: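 A human HepaRG culture in serum-free induction medium received test chemicals for 48 h over an eight-point range capped at 100 uM. SDHB expression change was quantified by qRT-PCR.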

[9] = read-out: Signal transducer and activator of transcription 3 (Homo sapiens) (UniProt P40763); experiment: LTEA_HepaRG_STAT3: Life Technologies and Expression Analysis (LTEA) Assay for Signal transducer and activator of transcription (STAT3) using HepaRG (AID 2283529)
Method in brief: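 In this transcriptional endpoint, HepaRG cultures receive test chemicals at up to 100 uM for 48 h, tested in duplicate. STAT3 mRNA is normalized to ACTB, GAPDH and POLR2A.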

[10] = read-out: solute carrier (SLCO1B1), SLCO1B1 (gene 10599); experiment: LTEA_HepaRG_SLCO1B1: Life Technologies and Expression Analysis (LTEA) Assay for solute carrier (SLCO1B1) using HepaRG (AID 2283530)
Method in brief: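 SLCO1B1 transcript levels were quantified by TaqMan qRT-PCR using three housekeeping genes for normalization. This followed 48 h chemical exposure (100 uM top, half-log, 8 points, 0.5% DMSO) of HepaRG liver cells, with gain or loss fitted relative to DMSO.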

[11] = read-out: Transforming Growth Factor (TGFA), TGFA (gene 7039); experiment: LTEA_HepaRG_TGFA: Life Technologies and Expression Analysis (LTEA) Assay for Transforming Growth Factor (TGFA) using HepaRG (AID 2283532)
Method in brief: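 Gene expression of TGFA was quantified by qRT-PCR after human HepaRG cells were treated for 48 h with test chemicals (eight concentrations, highest 100 uM, 0.5% DMSO). Activity in either direction was fitted relative to DMSO.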

[12] = read-out: Transforming Growth Factor (TGFB1), TGFB1 (gene 7040); experiment: LTEA_HepaRG_TGFB1: Life Technologies and Expression Analysis (LTEA) Assay for Transforming Growth Factor (TGFB1) Transporter using HepaRG (AID 2283533)
Method in brief: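 TGFB1 transcript measured by qRT-PCR with normalisation to three housekeeping genes (ACTB, GAPDH, POLR2A); human HepaRG line treated in duplicate for 48 hr with an 8-point series topping at 100 uM, 0.5% DMSO vehicle, bidirectionally fitted.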

TIMP1, TIMP1 (gene 7076) = experiment: LTEA_HepaRG_TIMP1: Life Technologies and Expression Analysis (LTEA) Assay for TIMP1 using HepaRG (AID 2283534)
Method in brief: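 Bidirectional change in TIMP1 transcript versus 0.5% DMSO, measured by TaqMan qRT-PCR with three housekeeping genes for normalization. HepaRG human liver cells dosed 48 h in duplicate, top concentration 100 uM with half-log dilutions.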

[13] = read-out: Tumor necrosis factor receptor 1 (TNFRSF1A), TNFRSF1A (gene 7132); experiment: LTEA_HepaRG_TNFRSF1A: Life Technologies and Expression Analysis (LTEA) Assay for Tumor necrosis factor receptor 1 (TNFRSF1A) using HepaRG (AID 2283535)
Method in brief: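 mRNA measured by qRT-PCR (TaqMan, Fluidigm arrays) against ACTB/GAPDH/POLR2A housekeepers after 48 h chemical exposure of HepaRG cells. Top concentration 100 uM, half-log 8-point series, duplicates; vehicle 0.5% DMSO, both fit directions.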

[14] = read-out: Thyroid Hormone Responsive (THRSP), THRSP (gene 7069); experiment: LTEA_HepaRG_THRSP: Life Technologies and Expression Analysis (LTEA) Assay for Thyroid Hormone Responsive (THRSP) using HepaRG (AID 2283536)
Method in brief: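 Cell model: human HepaRG, approx. 100,000 cells/well, 0.5% DMSO vehicle. Exposure lasts 48 h; phenobarbital 1 mM serves as induction positive control. Gene expression is measured by qRT-PCR against three endogenous control genes.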

[15] = read-out: UDP glucuronosyltransferase (UGT1A1), UGT1A1 (gene 54658); experiment: LTEA_HepaRG_UGT1A1: Life Technologies and Expression Analysis (LTEA) Assay for UDP glucuronosyltransferase (UGT1A1) using HepaRG (AID 2283538)
Method in brief: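 HepaRG, 48 h chemical exposure (top 100 uM, half-log 8-pt, 0.5% DMSO vehicle), duplicate wells; qRT-PCR (TaqMan, Fluidigm array) for UGT1A1 mRNA, housekeeping-normalized; bidirectional curve fit vs DMSO baseline.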

[16] = read-out: UDP glucuronosyltransferase (UGT1A6), UGT1A6 (gene 54578); experiment: LTEA_HepaRG_UGT1A6: Life Technologies and Expression Analysis (LTEA) Assay for UDP glucuronosyltransferase (UGT1A6) using HepaRG (AID 2283539)
Method in brief: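 Expression was quantified by TaqMan qRT-PCR on Fluidigm arrays with ACTB/GAPDH/POLR2A normalization and bidirectional fitting against 0.5% DMSO. HepaRG cells (~100,000/well) were treated in duplicate for 48 h at eight half-log concentrations up to 100 uM in serum-free induction medium.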

[17] = read-out: Cellular tumor antigen p53 (Homo sapiens) (UniProt P04637); experiment: LTEA_HepaRG_TP53: Life Technologies and Expression Analysis (LTEA) Assay for Tumor Protein P53 (TP53) using HepaRG (AID 2283537)
Method in brief: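 Gain or loss of TP53 mRNA signal is scored relative to 0.5% DMSO after 48 h chemical treatment of HepaRG liver cells, tested in duplicate at eight half-log concentrations up to 100 uM.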

[18] = read-out: X-box binding protein 1 (XBP1), XBP1 (gene 7494); experiment: LTEA_HepaRG_XBP1: Life Technologies and Expression Analysis (LTEA) Assay for X-box binding protein 1 (XBP1) using HepaRG (AID 2283540)
Method in brief: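 XBP1 transcript by qRT-PCR (housekeeping-normalized: ACTB, GAPDH, POLR2A) after 48 h chemical treatment of HepaRG cells, 8-point half-log series topping at 100 uM, vehicle 0.5% DMSO. Gain and loss of signal fitted relative to DMSO.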

[19] = read-out: sulfotransferase 2A1 (SULT2A1), SULT2A1 (gene 6822); experiment: LTEA_HepaRG_SULT2A1: Life Technologies and Expression Analysis (LTEA) Assay for sulfotransferase 2A1 (SULT2A1) using HepaRG (AID 2283531)
Method in brief: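 Expression change of SULT2A1, by qRT-PCR with three housekeeping-gene normalization, was scored bidirectionally versus DMSO. Cells: differentiated HepaRG, dosed in duplicate for 48 h across 8 points, highest 100 µM, half-log dilution, 0.5% DMSO.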

Measured: AC50

Sequence of Nuclear factor erythroid 2-related factor 2 (Homo sapiens) (Q16236 whole entry, looked up): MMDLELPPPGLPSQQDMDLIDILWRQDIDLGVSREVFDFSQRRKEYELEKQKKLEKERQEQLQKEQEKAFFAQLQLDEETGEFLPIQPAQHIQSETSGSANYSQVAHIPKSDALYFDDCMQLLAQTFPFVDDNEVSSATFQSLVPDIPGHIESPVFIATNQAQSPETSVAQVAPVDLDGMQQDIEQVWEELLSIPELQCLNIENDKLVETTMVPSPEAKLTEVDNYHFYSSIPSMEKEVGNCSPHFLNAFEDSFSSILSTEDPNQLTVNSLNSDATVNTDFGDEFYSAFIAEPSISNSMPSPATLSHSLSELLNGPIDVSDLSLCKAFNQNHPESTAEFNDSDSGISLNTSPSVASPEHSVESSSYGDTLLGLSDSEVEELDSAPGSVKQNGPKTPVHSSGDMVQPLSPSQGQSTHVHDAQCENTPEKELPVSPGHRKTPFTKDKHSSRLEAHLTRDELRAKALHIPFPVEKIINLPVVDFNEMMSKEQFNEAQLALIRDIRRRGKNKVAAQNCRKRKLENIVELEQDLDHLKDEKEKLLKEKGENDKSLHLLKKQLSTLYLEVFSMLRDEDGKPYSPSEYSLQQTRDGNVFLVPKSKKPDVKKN
Sequence of Nuclear factor NF-kappa-B p105 subunit (Homo sapiens) (P19838 whole entry, looked up): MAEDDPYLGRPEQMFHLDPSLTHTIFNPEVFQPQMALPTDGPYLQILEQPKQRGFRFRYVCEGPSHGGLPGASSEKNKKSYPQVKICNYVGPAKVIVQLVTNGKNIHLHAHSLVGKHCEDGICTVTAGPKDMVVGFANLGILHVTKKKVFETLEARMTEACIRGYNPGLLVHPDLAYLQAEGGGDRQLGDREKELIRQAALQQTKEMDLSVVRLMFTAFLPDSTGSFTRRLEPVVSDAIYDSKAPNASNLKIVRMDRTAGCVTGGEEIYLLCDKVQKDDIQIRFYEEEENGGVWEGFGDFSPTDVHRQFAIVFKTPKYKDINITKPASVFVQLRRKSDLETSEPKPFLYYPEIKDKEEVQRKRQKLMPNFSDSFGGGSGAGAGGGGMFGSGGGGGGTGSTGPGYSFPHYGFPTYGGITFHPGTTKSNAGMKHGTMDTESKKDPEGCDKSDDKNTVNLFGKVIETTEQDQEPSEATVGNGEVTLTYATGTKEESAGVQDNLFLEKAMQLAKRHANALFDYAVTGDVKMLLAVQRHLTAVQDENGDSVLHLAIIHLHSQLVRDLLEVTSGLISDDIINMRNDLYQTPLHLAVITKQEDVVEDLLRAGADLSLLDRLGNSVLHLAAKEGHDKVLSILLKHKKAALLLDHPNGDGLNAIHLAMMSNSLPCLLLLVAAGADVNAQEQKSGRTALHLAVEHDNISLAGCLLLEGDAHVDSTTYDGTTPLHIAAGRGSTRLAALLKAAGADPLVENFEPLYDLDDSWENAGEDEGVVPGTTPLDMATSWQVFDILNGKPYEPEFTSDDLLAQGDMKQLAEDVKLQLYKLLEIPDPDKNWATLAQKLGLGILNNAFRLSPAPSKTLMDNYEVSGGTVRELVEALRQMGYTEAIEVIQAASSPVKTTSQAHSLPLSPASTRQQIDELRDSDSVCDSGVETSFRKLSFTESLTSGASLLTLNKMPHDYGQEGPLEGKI
Sequence of Signal transducer and activator of transcription 3 (Homo sapiens) (P40763 whole entry, looked up): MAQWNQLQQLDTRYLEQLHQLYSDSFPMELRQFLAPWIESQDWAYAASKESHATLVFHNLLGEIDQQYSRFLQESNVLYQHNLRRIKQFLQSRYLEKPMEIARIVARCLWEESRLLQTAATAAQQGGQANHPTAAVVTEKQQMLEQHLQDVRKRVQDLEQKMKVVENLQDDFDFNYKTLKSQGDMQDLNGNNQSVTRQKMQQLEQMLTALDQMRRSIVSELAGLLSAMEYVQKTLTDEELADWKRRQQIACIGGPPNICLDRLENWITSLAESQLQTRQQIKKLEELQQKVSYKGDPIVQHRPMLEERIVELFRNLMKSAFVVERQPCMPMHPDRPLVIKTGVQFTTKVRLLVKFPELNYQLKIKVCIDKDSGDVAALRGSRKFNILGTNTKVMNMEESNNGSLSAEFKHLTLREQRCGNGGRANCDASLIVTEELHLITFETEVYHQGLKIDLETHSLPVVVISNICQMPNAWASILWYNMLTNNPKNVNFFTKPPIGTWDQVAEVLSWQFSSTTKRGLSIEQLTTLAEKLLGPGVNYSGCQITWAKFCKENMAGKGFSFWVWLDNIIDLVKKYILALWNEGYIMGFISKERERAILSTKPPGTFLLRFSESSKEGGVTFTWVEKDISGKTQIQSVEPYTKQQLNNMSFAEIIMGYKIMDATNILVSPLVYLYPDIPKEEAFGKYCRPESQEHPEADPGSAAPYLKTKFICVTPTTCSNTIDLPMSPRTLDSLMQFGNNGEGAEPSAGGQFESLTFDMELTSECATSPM
Sequence of Cellular tumor antigen p53 (Homo sapiens) (P04637 whole entry, looked up): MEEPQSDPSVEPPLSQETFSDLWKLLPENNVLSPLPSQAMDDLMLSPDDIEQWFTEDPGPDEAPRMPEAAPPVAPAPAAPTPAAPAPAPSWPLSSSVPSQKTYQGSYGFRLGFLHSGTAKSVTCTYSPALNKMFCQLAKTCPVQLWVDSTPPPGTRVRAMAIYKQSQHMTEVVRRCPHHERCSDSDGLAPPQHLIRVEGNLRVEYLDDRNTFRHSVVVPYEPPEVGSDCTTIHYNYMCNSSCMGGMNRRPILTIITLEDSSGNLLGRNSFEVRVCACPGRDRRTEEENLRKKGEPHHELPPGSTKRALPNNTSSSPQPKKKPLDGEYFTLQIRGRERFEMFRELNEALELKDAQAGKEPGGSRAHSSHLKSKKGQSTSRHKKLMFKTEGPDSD

C#CC(O)C(CC)CCCC (stereo not given)
not listed: [17] | [18] | [19]
inactive: all other assays above

C=CCCCCCCCCCCCC
not listed: [15] | [19]
inactive: all other assays above

CC(=O)S[C@H](C(=O)N[C@H]1Cc2ccccc2[C@H]2CCC[C@@H](C(=O)O)N2C1=O)C(C)C
not listed: [19]
inactive: all other assays above

CCCCC(CC)COC(=O)CCCCCCCC(=O)OCC(CC)CCCC (stereo not given)
not listed: [2] | [4] | [15]
inactive: all other assays above

O=C(O)CC(O)(CC(=O)O)C(=O)O
not listed: [2] | [18] | [19]
inactive: all other assays above

COC(=O)CCC(=O)OC
not listed: [2] | [18]
inactive: all other assays above

CCCCOC(=O)CCCCC(=O)OCCCC
active: [4] 0.243 µM
not listed: [2] | [15] | [17] | [18]
inactive: all other assays above

Cc1c(C)c2c(c(C)c1O)CCC(C)(COc1ccc(CC3SC(=O)NC3=O)cc1)O2 (stereo not given)
active: [1] 77 µM | [10] 24.7 µM | [19] 93.4 µM | [12] 12 µM | TIMP1, TIMP1 (gene 7076) 50 µM | [14] 27.1 µM
not listed: [2] | [4]
inactive: all other assays above
